We go through eight compounds from PubChem BioAssay (NCI).

About 83,000 compounds went through this panel and 20% of them were active in at least one assay; those are over-represented in the sample as a whole.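 A percent growth of 40 corresponds to 60% growth inhibition; 0 means no net growth; -100 means all cells died. Active threshold: below 10.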 A number with no mark means an inactive call. Activity calls are given as the source filed them.

Test systems include RPMI-8226 leukemia; OVCAR-8 ovarian; OVCAR-5 ovarian; OVCAR-4 ovarian; SK-OV-3 ovarian; IGROV1 ovarian; OVCAR-3 ovarian; HS 578T breast; NCI/ADR-RES ovarian; T-47D breast; BT-549 breast; MDA-MB-435 melanoma; SW-620 colon; MCF7 breast; HCT-116 colon; HCC-2998 colon; KM12 colon; SR leukemia.
Experiment in all cases: NCI-60 one-dose screen, 48 h (100 = growth as untreated, 0 = no growth, -100 = all killed)
Conditions in all cases: 10 µM unless noted

Turning to `CC(C)(C)c1ccc(CC(=O)Nc2sc3c(c2C(N)=O)CCC(=O)C3)cc1`, the growth was -20.7% (active) in the test with RPMI-8226 leukemia; 11.1% in the test on OVCAR-8 ovarian; 7% (active) with OVCAR-5 ovarian; -32.2% (active) in the test with OVCAR-4 ovarian; 9.81% (active) in the test with SK-OV-3 ovarian; 8.85% (active) in the test with IGROV1 ovarian. Besides, the growth with OVCAR-3 ovarian is -36% (active); in the test on HS 578T breast it was 33.6%; with NCI/ADR-RES ovarian, 3.51% (active); in the test on T-47D breast, -15.4% (active); in the test on BT-549 breast, 9.57% (active); with MDA-MB-435 melanoma, 1.24% (active). The growth was 3.83% (active) in the test with SW-620 colon; 5.89% (active) in the test on MCF7 breast; 5.7% (active) in the test on HCT-116 colon; 25.5% in the test on HCC-2998 colon; -3.85% (active) in the test with KM12 colon.
Take `COc1cccc(C(=O)Nc2cccc(C#Cc3cccc4[nH]nc(N)c34)c2)c1`: the growth is 39.2% with RPMI-8226 leukemia; 50.4% in the test on OVCAR-8 ovarian; 69.2% with OVCAR-5 ovarian; 67.8% in the test with OVCAR-4 ovarian; 86.7% with SK-OV-3 ovarian; 59.9% with IGROV1 ovarian. Also, the growth is 66.4% with HS 578T breast; 45.5% in the test with NCI/ADR-RES ovarian; 38% in the test with T-47D breast; 121% with BT-549 breast; 1.93% (active) in the test with MDA-MB-435 melanoma; 30.7% with MCF7 breast. Further, the figures for the growth with HCT-116 colon, in the test on HCC-2998 colon and in the test on KM12 colon were 33.1%, 45.9% and 12.6%, respectively.
For `CCN1CCN(C(=O)[C@]23CCC(C)(C)C[C@H]2C2=CC[C@@H]4[C@@]5(C)Cc6c([nH]c7ccccc67)C(C)(C)[C@@H]5CC[C@@]4(C)[C@]2(C)CC3)CC1`, the growth in the test with RPMI-8226 leukemia is 84.9%; with OVCAR-8 ovarian, 91.8%; in the test with OVCAR-5 ovarian, 80.1%; in the test with OVCAR-4 ovarian, 99.7%; in the test on SK-OV-3 ovarian, 106%; with IGROV1 ovarian, 88.7%. Also, the growth is 106% in the test with OVCAR-3 ovarian; 87.1% in the test with HS 578T breast; 87% in the test with NCI/ADR-RES ovarian; 72.6% in the test with T-47D breast; 101% in the test with BT-549 breast; 91.4% in the test with MDA-MB-435 melanoma. Also, the growth is 98.1% in the test with SW-620 colon; 78.1% with MCF7 breast; 77.7% in the test on HCT-116 colon; 106% in the test on HCC-2998 colon; 86.2% in the test on KM12 colon.
Take `C=C(C=O)[C@@H]1CC[C@]2(CO)CC[C@]3(C)[C@H](CC[C@@H]4[C@@]5(C)CCCNC(C)(C)[C@@H]5CC[C@]43C)[C@@H]12`: the growth with SR leukemia is 3.73% (active); in the test on OVCAR-8 ovarian it was 50.8%; with OVCAR-5 ovarian, 88.7%; with OVCAR-4 ovarian, 87%; in the test on SK-OV-3 ovarian it was 104%; with IGROV1 ovarian it was 52.8%. For the same compound, the growth is 3.49% (active) with OVCAR-3 ovarian; 71.8% in the test on HS 578T breast; 65.3% with NCI/ADR-RES ovarian; 13.3% in the test on T-47D breast; 74.3% with BT-549 breast; 76.3% with MDA-MB-435 melanoma. The growth was 12.7% in the test with MCF7 breast, -63.8% (active) with HCT-116 colon, -65.7% (active) in the test on HCC-2998 colon and 1.61% (active) in the test on KM12 colon.
For `c1cn2c(ccc3nc(-c4cn[nH]c4)c4c(c32)CCCC4)n1`, the growth in the test with RPMI-8226 leukemia was 80.7%; with OVCAR-8 ovarian, 57.1%; in the test on OVCAR-5 ovarian, 99.4%; in the test with OVCAR-4 ovarian it was 77.9%; in the test with SK-OV-3 ovarian, -10.1% (active); with IGROV1 ovarian, 45.3%. For the same compound, the growth with HS 578T breast is 31.5%; in the test with NCI/ADR-RES ovarian, 77.3%; with T-47D breast, 45.4%; in the test with BT-549 breast it was 53.1%; in the test on MDA-MB-435 melanoma, 34.9%; in the test on SW-620 colon, 61.2%. The growth with MCF7 breast is 60.9%; in the test on HCT-116 colon, 48.7%; with HCC-2998 colon it was 87.2%; with KM12 colon it was 74.9%.
In the case of `COc1cc(OC)cc(C(=O)Nc2sc3c(c2C(N)=O)CCC(=O)C3)c1`, the growth with RPMI-8226 leukemia was 1.86% (active); in the test with OVCAR-8 ovarian, 42.1%; with OVCAR-5 ovarian it was 48.3%; in the test with OVCAR-4 ovarian it was 9.16% (active); in the test with SK-OV-3 ovarian, 106%; in the test on IGROV1 ovarian, 48.8%. The growth in the test with OVCAR-3 ovarian is 14.8%; in the test on HS 578T breast it was 23.7%; in the test with NCI/ADR-RES ovarian, 53.9%; in the test with T-47D breast, 7.67% (active); in the test on BT-549 breast, 11.1%; in the test on MDA-MB-435 melanoma it was 41.7%. Also, the growth in the test on SW-620 colon is 18.6%; with MCF7 breast, 24.4%; in the test with HCT-116 colon, 7.89% (active); with HCC-2998 colon, 88.3%; in the test with KM12 colon, 12%.
`COc1cc(/C=C2\C(=O)Nc3ccccc32)ccc1OCc1ccc(Cl)cc1`: the growth in the test on SR leukemia is 93.8%; in the test on OVCAR-8 ovarian it was 102%; with OVCAR-5 ovarian, 101%; with OVCAR-4 ovarian, 99.1%; in the test on SK-OV-3 ovarian it was 111%; with IGROV1 ovarian it was 102%. For the same compound, the growth in the test on OVCAR-3 ovarian is 106%; in the test with HS 578T breast it was 105%; with NCI/ADR-RES ovarian, 100%; in the test with T-47D breast, 107%; in the test on BT-549 breast, 109%; with MDA-MB-435 melanoma, 106%. Further, the growth in the test on SW-620 colon is 96.6%; with MCF7 breast, 69.5%; with HCT-116 colon, 86.9%; in the test with HCC-2998 colon it was 123%; in the test with KM12 colon, 99.6%.
With `COc1cc2nc(Cl)nc(Nc3cccc(C4=Nc5c(N)nc(N)nc5NC(c5ccc(F)cc5)C4)c3)c2cc1OC` (configuration not stated), the growth in the test on RPMI-8226 leukemia is -3.6% (active); with OVCAR-8 ovarian, 51.6%; in the test with OVCAR-5 ovarian, 107%; in the test on OVCAR-4 ovarian, 96.6%; in the test with SK-OV-3 ovarian, 117%; in the test with IGROV1 ovarian, 80.8%. Also, the growth was 61% in the test with OVCAR-3 ovarian; 86.1% with HS 578T breast; 80% in the test on NCI/ADR-RES ovarian; 63.7% in the test on T-47D breast; 78.1% in the test with BT-549 breast; 77.2% in the test on MDA-MB-435 melanoma. The growth was 12.7% in the test with SW-620 colon; -5.06% (active) in the test with MCF7 breast; -41.7% (active) in the test on HCT-116 colon; 22.9% in the test on HCC-2998 colon; 34.1% in the test with KM12 colon.
